In the library only some 3.2% were active in any assay of this set; here they are far more common.
INS-1E GSIS act: primary screen for activators of insulin secretion dependent on glucose, INS-1E cells, GLuc reporter luminescence. activation, % at 16.6 µM. INS-1E GLuc reporter insulin secretion, 2-3 h. actives 0.61% (n = 370,000);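 active = lowest replicate activation of at least 40%, so every replicate reaches that level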
Ecoli rRNA inh: selective bacterial rRNA inhibition in E. coli; E. coli WT GFP vs humanized-ribosome RFP mutants, fluorescence, 24 h; hits give low values; DMSO median 0, no signal -100; GFP signal change (wild-type ribosome), % (no concentration beside the values); actives 1.6% (n = 350,000);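 active = significant combined selectivity score with lowered wild-type GFP, culture density cut under 30%, mutant RFP and density less affected; inactive = any of these conditions unmet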
PGC1a acetyl inh: PGC1a acetylation modulation, inhibitor mode | U2OS PGC1a acetylation, AlphaScreen anti-acetyl-lysine; with virally co-expressed GCN5 acetyltransferase | actives 0.17% (n = 350,000) | AID 651687 | inhibition, % at 15.6 µM;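 active = every replicate shows inhibition of at least 40%; inconclusive = mean inhibition at least 40% but some replicate below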
ERAP1 HTS inh: blocks human ERAP1 aminopeptidase activity; inhibition, % at 10.7 µM; actives 0.15% (n = 340,000); Q9NZ08; recombinant ERAP1, Leu-AMC fluorescence, 60 min;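 active = mean replicate inhibition of at least 30%, or all replicates individually reaching that 30% level; inactive = mean below 30% and not every replicate reaching it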
Target sequence (Q9NZ08 whole entry, looked up): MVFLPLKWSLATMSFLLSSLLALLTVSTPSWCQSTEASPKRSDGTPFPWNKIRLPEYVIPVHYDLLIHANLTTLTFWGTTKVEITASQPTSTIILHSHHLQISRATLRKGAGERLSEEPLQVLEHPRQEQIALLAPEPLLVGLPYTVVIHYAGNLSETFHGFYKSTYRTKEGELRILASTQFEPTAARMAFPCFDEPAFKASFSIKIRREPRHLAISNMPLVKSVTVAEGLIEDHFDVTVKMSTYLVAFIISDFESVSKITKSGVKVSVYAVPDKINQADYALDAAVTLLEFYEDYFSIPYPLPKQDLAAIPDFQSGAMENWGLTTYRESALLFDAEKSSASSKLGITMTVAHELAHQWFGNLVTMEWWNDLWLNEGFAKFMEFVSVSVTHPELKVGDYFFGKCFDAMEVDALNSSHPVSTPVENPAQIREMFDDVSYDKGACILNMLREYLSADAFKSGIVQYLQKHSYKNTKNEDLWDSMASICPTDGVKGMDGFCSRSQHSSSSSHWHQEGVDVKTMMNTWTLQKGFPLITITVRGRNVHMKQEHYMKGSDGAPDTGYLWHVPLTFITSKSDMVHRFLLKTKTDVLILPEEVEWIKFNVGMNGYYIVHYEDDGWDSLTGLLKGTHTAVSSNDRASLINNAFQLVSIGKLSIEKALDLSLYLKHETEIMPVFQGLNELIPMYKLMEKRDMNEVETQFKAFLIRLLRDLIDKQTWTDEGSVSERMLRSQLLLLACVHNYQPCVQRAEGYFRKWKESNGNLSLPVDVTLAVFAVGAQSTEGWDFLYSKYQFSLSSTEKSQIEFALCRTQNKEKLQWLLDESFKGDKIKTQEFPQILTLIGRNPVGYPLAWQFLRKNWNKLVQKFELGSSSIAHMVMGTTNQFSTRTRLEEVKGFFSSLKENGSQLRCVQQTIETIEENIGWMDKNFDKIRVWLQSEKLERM
CaV13 FRET inh: Primary screen for inhibitors of IQ motif and Ca2+-dependent inactivation inhibitor domain binding in CACNA1D, Förster resonance energy transfer in living cells, … | inhibition, % at 12.3 µM | actives 0.098% (n = 340,000) | HEK cells, CFP/YFP FRET ICDI-IQ, plate reader, 10 min; percent FRET-ratio fall versus neutral wells;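 active = mean replicate inhibition of at least 30% and at least 1% of replicates passing that level; inconclusive = only one of the two criteria is met; inactive = neither criterion is met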
DENV2 CPE rescue: protects cells from dengue virus 2 cytopathic effect; DENV2-infected cells, cytopathic effect rescue, plate reader; CPE inhibition, % at 9.99 µM; actives 1.7% (n = 350,000); in the data active = CPE inhibition above about 20%, passing the limit was not always enough; inconclusive = no clear call, values can overlap the other calls; tested in BHK-21 cells
AID977621: wild-type E. coli growth inhibition versus H69 humanized strain – H69 mutant RFP, wild-type GFP, cherry-pick, dose response. shares compounds with Ecoli rRNA inh. fluorescence, 24 h. activity change, negative = inhibition at 50 µM. 1,900 tested, under 10 active;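 active = Wild-type ribosome reporter drop at least double the humanized mutant ribosome reporter drop, growth loss under a set limit; inconclusive = no clear call, values can overlap the other calls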;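 also: wild-type GFP and H69 mutant RFP strains grown together 50/50 in each well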
AID977628: growth of wild-type and h24-humanized E. coli strains – h24 mutant RFP vs wild-type GFP, cherry-pick, dose response | E. coli WT GFP strain growth, fluorescence, 24 h | activity change, negative = inhibition at 50 µM | AID 977628 | shares compounds with Ecoli rRNA inh | 1,900 tested, under 10 active;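 active = compound lowering the normal-ribosome reporter at least twice as much as the humanized-ribosome reporter, growth loss under a set limit; inconclusive = no clear call, values can overlap the other calls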;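 also: wild-type GFP and h24 humanized RFP strains co-cultured 1 to 1 per well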
Numbers stand for hits; 0 = inactive; ? = inconclusive; - = no result given.

SMILES	INS-1E GSIS act	Ecoli rRNA inh	PGC1a acetyl inh	ERAP1 HTS inh	CaV13 FRET inh	DENV2 CPE rescue	AID977621	AID977628
CC(C)(C)CC(=O)Nc1ccccc1N1CCN(c2ccccc2)CC1	0	-19.4	0	0	0	0	0	0
COc1ccc(-c2csc(N)n2)cc1F	0	-17	0	0	0	0	0	0
COc1ccc2c3c([nH]c2c1)[C@H](CO)NCC31CCN(C(=O)C2CCC2)CC1	0	0	-	0	-	0	-	-
O=C(CSCc1cnn(-c2ccccc2)c1-n1cccc1)NCc1cccnc1	0	-25.1	0	0	0	-	0	0
CCc1nc2ccccc2n1Cc1ccccc1OC	-	-	0	-	0	-	-	-
CCCn1c(=NC(=O)c2ccco2)c(C(=O)OCC)cc2c(=O)n3ccccc3nc21	-	-	0	-	-	-	-	-
CCC(C(=O)NC1CCCC1)n1c(-c2ccncc2)nc2ccccc21 (stereo unspecified)	0	0	-	0	-	0	-	-
COc1ccccc1NC(=O)N[C@H]1C=C[C@H](CC(=O)N2CCC(Cc3ccccc3)CC2)O[C@H]1CO	0	0	0	0	-	0	-	-
C[C@H](CO)N1C[C@H](C)[C@H](CN(C)CC2CCCCC2)Oc2c(NC(=O)NC3CCCCC3)cccc2C1=O	0	0	0	0	-	0	-	-
O=C(CC(c1ccccc1)c1cc(Br)ccc1O)N1CCCC1 (stereo unspecified)	0	-20	0	-	0	0	-	?
CO[C@H]1CN(C)C(=O)c2cc(NC(=O)NC3CCCCC3)ccc2OC[C@H](C)N(C(C)=O)C[C@@H]1C	0	0	0	0	-	0	-	-
COc1cc(/C=C(\C#N)C(=O)NC2CCCCC2C)ccc1OS(=O)(=O)c1ccc(C)cc1 (stereo unspecified)	0	-	-	-	0	-	-	-
CO[C@@H]1CN(C)C(=O)c2cc(NS(=O)(=O)CC(F)(F)F)ccc2OC[C@@H](C)N(CCC(F)(F)F)C[C@H]1C	0	0	0	0	-	0	-	-
COc1ccccc1S(=O)(=O)N[C@@H]1CC[C@H](CCNC(=O)C2CCCC2)O[C@H]1CO	0	0	0	0	-	0	-	-
Cc1ccc(S(=O)(=O)N2CCOCC2)cc1NC(=O)COc1ccc(-c2nnco2)cc1	0	-19	0	0	0	0	0	?
Oc1ccccc1Oc1ncc(Br)c(Cl)n1	0	-25.1	0	0	0	0	-	0
CC(C)NC(=O)N(C)C[C@@H]1Oc2ncc(-c3ccccc3)cc2C(=O)N([C@H](C)CO)C[C@@H]1C	0	0	0	0	-	0	-	-
Cc1ccc(S(=O)(=O)NCC[C@@H]2CC[C@H](NC(=O)c3ccccn3)[C@@H](CO)O2)cc1	0	0	0	0	-	0	-	-
CCN(C[C@H]1N[C@@](C)(C(=O)OC)[C@H]2C(=O)N(C)C(=O)[C@@H]12)S(=O)(=O)c1ccccc1	0	0	-	0	0	0	-	-
C[C@@H]1CN([C@@H](C)CO)C(=O)c2cc(-c3cccnc3)cnc2O[C@H]1CN(C)C(=O)Nc1ccc2c(c1)OCO2	0	0	0	0	-	0	-	-
CO[C@H]1O[C@H](CO)[C@@H](OC(=O)Nc2cccc(F)c2)[C@H](OC(=O)Nc2ccc3c(c2)OCO3)[C@H]1OC(=O)Nc1ccc2c(c1)OCO2	-	-	-	0	-	0	-	-
COC(=O)c1ccccc1NC(=O)C1COc2ccccc2O1 (stereo unspecified)	-	-	0	-	0	-	-	-
C[C@H](CO)N1C[C@H](C)[C@H](CN(C)C(=O)Nc2ccc3c(c2)OCO3)OCCCC[C@H](C)Oc2ccc(NS(=O)(=O)c3cccs3)cc2C1=O	0	0	0	0	-	-	-	-
O=C1c2ccccc2CSc2c(O)cccc21	0	-31.4	0	0	0	0	0	0
O=C(Nc1ccc2c(c1)OCCO2)c1cccnc1Oc1ccc(Cl)cc1	0	-27.2	0	0	0	0	0	-
SMILES	INS-1E GSIS act	Ecoli rRNA inh	PGC1a acetyl inh	ERAP1 HTS inh	CaV13 FRET inh	DENV2 CPE rescue	AID977621	AID977628
Cn1cnc([N+](=O)[O-])c1Oc1ccccc1	0	-36.8	-	0	0	-	0	0
CN1c2ccc(C#Cc3cccnc3)cc2[C@@H]2[C@@H](CCN2C(=O)c2cccc(F)c2)[C@H]1CO	0	-38.5	0	-	-	59.0	0	-
Cc1cccc(NC(=O)c2c(C)nn(-c3ccccc3)c2Cl)c1	0	-35	-	0	0	0	0	0
C[C@H](NC(=O)C[C@@H]1CC[C@@H]2[C@H](COC[C@@H](O)CN2C(=O)Nc2ccccc2)O1)c1ccccc1	0	0	0	0	-	0	-	-
CCOC(=O)c1c(C)[nH]c(C)c1S(=O)(=O)NCCN1CCN(c2ccccc2F)CC1	0	-16	0	0	0	0	0	0
Nc1nc(Nc2ccccc2F)nc(NCc2ccco2)c1[N+](=O)[O-]	0	-20	-	0	0	0	?	-
Cc1nc([N+](=O)[O-])c(Br)n1Cc1ccccc1	0	0	0	-	0	0	-	-
Cc1ccc(NC(=O)C[n+]2cc(-c3ccccc3)n3c2CCC3)c(C)c1	-	-21	0	0	0	0	?	?
O=C(Nc1ccc2c(c1)OCCO2)C1C(c2ccccc2)=Nc2ccccc2N1C(=O)c1cccnc1 (stereo unspecified)	0	-8.2	-	0	0	0	0	?
CN(C)C(CNS(=O)(=O)c1cc([N+](=O)[O-])ccc1Cl)c1ccco1 (stereo unspecified)	0	-2.3	-	0	0	0	-	0
CCN(C[C@H]1N[C@@](C)(C(=O)OC)[C@H]2C(=O)N(Cc3ccccc3)C(=O)[C@@H]12)S(=O)(=O)c1ccc(OC)cc1	0	0	-	0	0	0	-	-
COc1ccc(S(=O)(=O)N(C)C)cc1NC(=O)c1ccc2c(c1)NC(=O)C(C)S2 (stereo unspecified)	0	-21	0	0	0	0	0	-
Cc1ccc(NC(=O)c2cccs2)cc1[N+](=O)[O-]	0	-28	0	0	0	0	0	-
C[C@H]1CN(C)C(=O)Cc2cc(N(C)C)ccc2O[C@H]1CN(C)C	0	0	-	-	-	-	-	-
O=C(CSCc1c(Cl)cccc1Cl)NCc1ccccn1	0	-23	0	0	0	0	0	0
Cc1nc(CCNC(=O)Cc2ccc(F)cc2)cs1	0	0	0	0	0	0	-	-
O=C(NCc1ccccc1)C1CCCN(c2ncnc3c2nc2n3CCCCC2)C1 (stereo unspecified)	0	0	0	0	0	0	-	-
O=C1c2ccccc2C2(c3ccccc3)N1CCN2C(=O)C(Cl)(Cl)Cl (stereo unspecified)	0	0	0	0	0	0	-	-
O=C(CN1CCCCC1)Nc1ccccc1-c1ccccc1	0	-15	0	0	0	0	0	-

Source: PubChem BioAssay
